Laboratory results from PubChem BioAssay (Tox21).
Records with an inconclusive call do not appear. Active and inactive are the calls of the source. Calls come from the whole dose curve.

Test: qHTS assay for small molecules that induce genotoxicity in human embryonic kidney cells expressing luciferase-tagged ATAD5 - cell viability (AID 651634); note: nearly all actives have a fitted effect of over 25% in size
Settings: HEK293T ATAD5-luc cells viability, CellTiter-Fluor, 15.5 h; series mostly up to 83.3 µM; activity, negative = cytotoxicity: at the top concentration
Excerpt: National Center for Advancing Translational Sciences [NCATS]
NIH Chemical Genomics Center [NCGC]
U.S. Environmental Protection Agency [EPA]
National Institutes of Environmental Health Sciences [NIEHS]
National Toxicology Program [NTP]
U.S. Food and Drug Administration [FDA]
Enhanced Level of Genome Instability Gene 1 (ELG1; human ATAD5) protein levels increase in response to various types of DNA damage. Using a luciferase reporter-gene tagged with ElG1, a cell-based assay [developed by Kyungjae Myung, NHGRI, NIH] was used to measure the induction of ATAD5 in human embryonic kidney cells (HEK293T). So, increase in luciferase activity can be used to identify the compounds that cause genetic stress. In addition to genotoxicity, these cells were also used to test for cytotoxicity by measuring the protease activity within live cells.
Tox21 Assay Protocol Summary:
For cytotoxicity screening, 2,000 cells in 5 uL/well were dispensed into white, solid-bottom 1536-well plates using a Multidrop Combi (Thermo Scientific) dispenser. Following transfer of 23 nL compound or DMSO vehicle by a pin tool, the plates were incubated 15.5 hr at 37C and 5% CO2. 1 ul CellTiter-Fluor reagent (Promega, Madison, WI) was then added to each plate and following 30 min incubation at 37C, fluorescence intensity was quantified on a ViewLux CCD-based plate reader.
% is set by controls: 0 for no effect and ±100 for the full control effect; potency is the fitted concentration of half-maximal effect.

| SMILES | Potency | activity, negative = cytotoxicity |
| --- | --- | --- |
| Nc1ccc(N)c2ccccc12 | 15.3 µM (active) | – |
| CCCCCCCCNC(C)C(O)c1ccc(SC(C)C)cc1 (stereo not given) | 10.6 µM (active) | – |
| Oc1ccc(Cl)cc1Sc1cc(Cl)ccc1O | 19.3 µM (active) | – |
| CCCCCCCC/C=C\CCCCCCCCOCCO | 39.8 µM (active) | – |
| O=C(OCC1CO1)C1CCCCC1C(=O)OCC1CO1 (stereo not given) | – | -6.04% (inactive) |
| O=C(c1ccc(F)cc1)C1CCN(CCn2c(=O)[nH]c3ccccc3c2=O)CC1 | – | 8.67% (inactive) |
| CCCCCCCCCCCCCCCC(=O)OC[C@H](O)[C@H]1OC(=O)C(O)=C1O | inactive | – |
| CC(C)(C)C(=O)OCOC(=O)[C@@H]1N2C(=O)[C@@H](NC(=O)[C@H](N)c3ccccc3)[C@H]2SC1(C)C | – | 12.9% [at 39.1 µM] (inactive) |
| COc1cc(/C=C/C(=O)O[C@H]2CC[C@]34C[C@]35CC[C@]3(C)[C@@H]([C@H](C)CCC=C(C)C)CC[C@@]3(C)[C@@H]5CC[C@H]4C2(C)C)ccc1O | inactive | – |
| Cc1cc(CCN2CCN(c3nsc4ccccc34)CC2)cc2c1NC(=O)CC2(C)C | 61.1 µM (active) | – |
| CC(C)C(C)(C)C(C)(C)C(C)(C)S | – | 23.5% (inactive) |
| Cc1ccc2oc(CN(Cc3ccccc3)C(=O)Nc3c(F)cc(F)cc3F)c(-c3ccc(Cl)cc3)c2c1 | – | 7.11% (inactive) |
| COc1cccc(N)c1 | 13.8 µM (active) | – |
| NNc1nc(-c2ccccc2)cs1 | 4.99 µM (active) | – |
| CCCCCCC[N+](CC)(CC)CCCCc1ccc(Cl)cc1 | – | -13.5% [at 39.1 µM] (inactive) |
| Cc1onc(-c2c(Cl)cccc2Cl)c1C(=O)N[C@@H]1C(=O)N2[C@@H]1SC(C)(C)[C@@H]2C(=O)O | – | 4.99% (inactive) |
| CN(C)C(=O)C1(N2CCCCC2)CCN(CC[C@@]2(c3ccc(Cl)c(Cl)c3)CN(C(=O)c3ccccc3)CCO2)CC1 | 64.1 µM (active) | – |
| CCCCCOC(=O)CCCC | – | 6.89% (inactive) |
| CCC(C)Nc1ccc(NC(C)CC)cc1 (stereo not given) | – | -13.8% [at 95.3 µM] (inactive) |
| NNc1nc(-c2ccc(N)cc2)cs1 | 24.3 µM (active) | – |

| SMILES | Potency | activity, negative = cytotoxicity |
| --- | --- | --- |
| CCCCCCOC(=O)c1ccc(O)cc1 | inactive | – |
| NC(=O)N1C(=O)C(C(=O)c2cc(Cl)cs2)c2cc(F)c(Cl)cc21 (stereo not given) | 27.3 µM (active) | – |
| O=C(O)c1ccc(Cl)c(Cl)c1 | – | 21.9% (inactive) |
| O=C(Nc1ccc(Oc2ccc(Cl)cc2)c(Cl)c1)c1cc(I)cc(I)c1O | – | -17.7% (inactive) |
| O=C(OCC(COC(=O)c1ccccc1)(COC(=O)c1ccccc1)COC(=O)c1ccccc1)c1ccccc1 | – | 12.7% (inactive) |
| CC[C@H](c1ccc(O)cc1)[C@@H](CC)c1ccc(O)cc1 | – | 20.4% [at 39.1 µM] (inactive) |
| NC(=O)NS(=O)(=O)c1ccc(N)cc1 | – | 5.74% (inactive) |
| C/C=C(\C)C(=O)OCc1ccccc1 | – | -9.54% (inactive) |
| O=C1c2c(O)ccc(Nc3ccc(CCO)cc3)c2C(=O)c2c([N+](=O)[O-])ccc(O)c21 | 48.6 µM (active) | – |
| O=C(NO)C1(NS(=O)(=O)c2ccc(Oc3ccc(F)cc3)cc2)CCOCC1 | – | 5.97% (inactive) |
| N=C1N=C(N)c2cc3ccccc3cc21 | – | 17.1% (inactive) |
| CCOC(=O)O[C@]1(C(=O)OCCl)CC[C@H]2[C@@H]3CCC4=CC(=O)C=C[C@]4(C)[C@H]3[C@@H](O)C[C@@]21C | – | 12.4% (inactive) |
| CCCCC(CC)CN=C(N)NC(N)=NCCCCCCN=C(N)NC(N)=NCC(CC)CCCC (stereo not given) | 26.6 µM (active) | – |
| CCCC(c1cc(C(C)(C)C)c(O)cc1C)c1cc(C(C)(C)C)c(O)cc1C | 31 µM (active) | – |
| CC1=C(C(=O)OC(C)C)C(c2cccc([N+](=O)[O-])c2)C(C(=O)OC2CN(C(c3ccccc3)c3ccccc3)C2)=C(N)N1 (stereo not given) | 18.8 µM (active) | – |
| C[C@@H](NCCCc1cccc(C(F)(F)F)c1)c1cccc2ccccc12 | 26.6 µM (active) | – |
| N/C(=N\N=C\c1ccc(Cl)cc1)N/N=C/c1ccc(Cl)cc1 | – | -9.23% (inactive) |
| O=C(Oc1cccc2cccnc12)c1ccccc1 | – | -7.25% (inactive) |
| O=c1[nH]sc2ccccc12 | – | -10.6% (inactive) |
| CCCCCCCCCCCCCCCS(=O)(=O)Oc1ccccc1 | – | 26.6% (inactive) |
